From PubChem BioAssay
Most compounds without a hit are left out; they make up all but 0.77% or so of the library.
NS1 function inh = inhibitors of influenza NS1 protein function | Potency, µM (top dose mostly 46.1 µM) | AID 2326 | 270,000 compounds, 0.4% hits; note: actives are rising curves; nearly all actives have a fitted effect of over 50% in size
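A cell-based growth assay was used: compounds that relieve NS1-induced slow growth of budding yeast raise OD600. Assay medium was yeast nitrogen base with ammonium sulphate and -URA supplement, pH 6.0, with 2% galactose.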
RE007 growth inh = less growth of the S. pombe RE007 Vpr strain; S. pombe RE007 Vpr strain, BacTiter-Glo ATP luminescence, 24 h; Potency, µM (highest dose often 92.2 µM), usual class: inhibitors; 360,000 compounds, 0.21% hits; AID 651644; active = well fitted falling curve with a large enough effect; inconclusive = small, poorly fitted or top-dose-only effect; inactive = no such curve, though single readings can be large or run the other way; note: nearly all actives have a fitted effect of over 50% in size
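Fission yeast strain RE007, carrying one chromosomally integrated HIV-1 vpr copy, was seeded at OD 0.01 in PMG+AL medium with 23 nL pinned compound. After 24 h at 30 °C and 99% humidity, viability was read by BacTiter-Glo luminescence.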
LmPK inh = blocks Leishmania mexicana pyruvate kinase activity | 290,000 compounds, 0.37% hits | Q27686 | Potency, µM (titrated, usually from 57.5 µM), most hits filed as inhibitors | purified LmPK, Kinase-Glo ATP luminescence, 1 h; active = well fitted curve in the direction sought with a large enough effect; inconclusive = small, poorly fitted or top-dose-only effect, or another doubt; inactive = no such curve, though single readings can be large; an effect the other way counts as inactive or inconclusive
Target sequence (Q27686 whole entry, looked up): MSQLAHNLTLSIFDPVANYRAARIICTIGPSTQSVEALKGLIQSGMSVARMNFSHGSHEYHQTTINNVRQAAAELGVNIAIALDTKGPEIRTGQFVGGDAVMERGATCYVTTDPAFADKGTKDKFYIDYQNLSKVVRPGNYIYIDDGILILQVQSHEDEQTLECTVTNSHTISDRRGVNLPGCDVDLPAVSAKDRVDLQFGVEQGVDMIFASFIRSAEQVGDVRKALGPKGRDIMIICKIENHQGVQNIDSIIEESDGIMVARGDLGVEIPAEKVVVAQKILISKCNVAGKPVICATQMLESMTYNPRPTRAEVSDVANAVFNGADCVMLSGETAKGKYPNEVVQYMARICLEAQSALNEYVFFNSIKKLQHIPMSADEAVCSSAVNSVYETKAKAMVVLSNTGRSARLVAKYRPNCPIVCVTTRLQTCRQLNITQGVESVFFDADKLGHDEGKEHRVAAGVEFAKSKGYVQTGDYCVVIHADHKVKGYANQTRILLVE
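Purified LmPK (0.1 nM) with 0.5 mM PEP and 0.1 mM ADP in imidazole buffer pH 7.2 with MgCl2/KCl, 1 h at room temperature. ATP formed was read by luciferase luminescence and normalized to no-enzyme and uninhibited controls.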
Tb PYK inh = blocks Trypanosoma brucei pyruvate kinase; TbPYK enzyme, Kinase-Glo Plus ATP luminescence, 45 min; Q57TT1; AID 624173; Potency, µM (series often up to 76.8 µM), usual class: inhibitors; 410,000 compounds, 0.12% hits; active = well fitted curve in the direction sought with a large enough effect; inconclusive = small, poorly fitted or top-dose-only effect, or another doubt; inactive = no such curve, though single readings can be large; an effect the other way counts as inactive or inconclusive; note: nearly all actives have a fitted effect of over 50% in size
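Readout: single end-point luminescence (Kinase-Glo Plus, 10 min). Reaction conditions were TbPYK/substrate plus 130 uM ADP, 45 min at RT, pH 7.2 TEA buffer. No-enzyme wells served as controls, and data were normalized before concentration-response fitting.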
Flu NS1 inh = validation of influenza NS1 protein function inhibitors. shares compounds with NS1 function inh. 1,400 tested, under 10 active. activity change, negative = inhibition, % at 32.9 µM. influenza NS1 function cell assay, 15-point titration. AID 492980
Hits are given with their value. Unless noted, calls come from the whole dose curve.

Screening CCN1/C(=C\C(=S)Nc2ccccc2)Sc2ccccc21 returned NS1 function inh inactive, RE007 growth inh inactive, LmPK inh inactive and Tb PYK inh inactive.
Screening COc1ccc(Cn2c(-c3ccc(OC)cc3)n[nH]c2=S)cc1 returned NS1 function inh inactive, RE007 growth inh inactive, LmPK inh inconclusive and Tb PYK inh inconclusive.
Screening CC[C@H](C)[C@H](N)C1=N[C@H](C(=O)N[C@@H](CC(C)C)C(=O)N[C@@H](CCC(=O)O)C(=O)N[C@@H](C(=O)N[C@H]2CCCCNC(=O)[C@@H](CC(N)=O)NC(=O)[C@@H](CC(=O)O)NC(=O)[C@@H](Cc3cnc[nH]3)NC(=O)[C@@H](Cc3ccccc3)NC(=O)[C@@H]([C@@H](C)CC)NC(=O)[C@@H](CCCN)NC2=O)[C@@H](C)CC)CS1 returned Tb PYK inh inactive.
Screening O=C(CN1C(=O)/C(=C\C=C\c2ccccc2)SC1=S)Nc1ccc(F)cc1 returned NS1 function inh 18µM, RE007 growth inh inactive, LmPK inh inactive, Tb PYK inh inactive and Flu NS1 inh inactive.
For COc1ccc(/C=C(/NC(=O)c2ccc(OC)c(OC)c2)C(=O)NCCc2c[nH]c3ccccc23)cc1 the results were NS1 function inh 7.9µM, RE007 growth inh inconclusive, LmPK inh inactive, Tb PYK inh inactive and Flu NS1 inh inactive.
CCC(C)NC(=O)c1cc(CC(C)C)on1 (stereo unspecified) was read as NS1 function inh inconclusive, RE007 growth inh inactive, LmPK inh inactive, Tb PYK inh inactive and Flu NS1 inh inactive.
Screening CCSc1nc2sc3c(c2c(=O)[nH]1)CC(C)(CC)OC3 (stereo unspecified) returned NS1 function inh inactive, RE007 growth inh inactive, LmPK inh inactive and Tb PYK inh inactive.
CO[C@H]1/C=C/O[C@@]2(C)Oc3c(C)c(O)c4c(O)c(c(/C=N\N5CCN(C6CCCC6)CC5)c(O)c4c3C2=O)NC(=O)/C(C)=C\C=C\[C@H](C)[C@H](O)[C@@H](C)[C@@H](O)[C@@H](C)[C@H](OC(C)=O)[C@@H]1C was read as Tb PYK inh inactive.
Screening O=c1[nH]c(C2CCCN(S(=O)(=O)c3ccc(F)cc3)C2)nc2c1nnn2Cc1ccc(F)cc1 (stereo unspecified) returned NS1 function inh inconclusive, RE007 growth inh inactive, LmPK inh inactive, Tb PYK inh inactive and Flu NS1 inh inactive.
Screening CCN(CC)CCOC(=O)c1ccc(N)cc1Cl returned Tb PYK inh inactive.
`O=[N+]([O-])c1ccc(N(c2ccccc2)c2ccccc2)cc1` gave NS1 function inh inconclusive, RE007 growth inh inactive, LmPK inh inactive, Tb PYK inh inactive and Flu NS1 inh inconclusive.
`Cc1cc2cc(CNC(=O)c3ccc(S(=O)(=O)N4CCCCC4)cc3)ccc2[nH]1` gave NS1 function inh 11µM, RE007 growth inh inactive, LmPK inh inactive, Tb PYK inh inactive and Flu NS1 inh inactive.
Screening CCOc1ccc(-c2nnc(SCC(=O)Nc3cccc(C#N)c3)o2)cc1 returned Tb PYK inh inactive.
For Cc1ccc(C(=O)N/C(=C/c2ccco2)C(=O)NC2CCS(=O)(=O)C2)cc1 (stereo unspecified) the results were RE007 growth inh inactive, LmPK inh inactive and Tb PYK inh inactive.
NNC(=O)Cc1cccnc1 was read as NS1 function inh inactive.
`CC(=O)[O][Al][O]C(C)=O` gave Tb PYK inh inactive.
`COC(=O)C1=C(C)N(Cc2ccc(C)cc2)C(=O)/C1=C\c1ccc(O)c(OC)c1` gave NS1 function inh 10µM, RE007 growth inh inactive, LmPK inh inactive, Tb PYK inh inconclusive and Flu NS1 inh inconclusive.
Cc1cccc(C(=O)Nc2ccccc2SCC(=O)Nc2ccc(C)c(Cl)c2)c1 was read as NS1 function inh inactive, RE007 growth inh inactive, LmPK inh inactive and Tb PYK inh inactive.
Screening Cc1cc(C)cc(N2C(=O)NC(=O)/C(=C\c3cccn3-c3ccc(Cl)cc3)C2=O)c1 returned NS1 function inh 1µM, RE007 growth inh inactive, LmPK inh inactive, Tb PYK inh inactive and Flu NS1 inh inactive.
Screening COc1cc(-c2nc(-c3ccccn3)no2)cc(OC)c1OC returned NS1 function inh inactive, RE007 growth inh inactive, LmPK inh inactive and Tb PYK inh inactive.
For COc1cn(CC(=O)Nc2ccc(C)cc2C)c(CN2CCCCC2)cc1=O the results were Tb PYK inh inactive.
